Data reported in PubChem BioAssay (NCI).
About 79,000 compounds went through this panel and 15% of them were active in at least one assay; those are over-represented in the sample as a whole. The source made the active and inactive calls. Rule as the data show it: active = growth inhibition above about 70%; inactive = the rest.

Assays:
[1] = NCI Yeast Anticancer Drug Screen. Data for the rad52 strain (AID 147);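 also: 0% = growth of vehicle-treated control cultures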; settings: S. cerevisiae rad52 mutant growth inhibition, hits give high values
How it was run: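 Screen used a yeast mutant impaired in DNA repair. After compound exposure, growth was measured. Values reflect inhibition compared with vehicle-treated cells.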

[2] = NCI Yeast Anticancer Drug Screen. Data for the wt1 strain (AID 149);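 also: 0% = growth of vehicle-treated wt1 cultures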; settings: S. cerevisiae wt1 strain (SPY 50644) growth inhibition, hits give high values
How it was run: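 The wt1 strain was treated with compounds, and growth was compared with vehicle-treated cultures to give inhibition.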

[3] = NCI Yeast Anticancer Drug Screen. Data for the rad50EPP+ strain (AID 151);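 also: 0% = growth of vehicle-treated control cultures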; settings: S. cerevisiae rad50 mutant strain, hits give high values
How it was run: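 Exposing the rad50EPP+ strain to each compound, growth was compared with vehicle-only cultures to give inhibition.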

[4] = NCI Yeast Anticancer Drug Screen. Data for the mgt1 strain (AID 153); settings: S. cerevisiae mgt1 mutant growth inhibition, hits give high values
How it was run: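 Genetically defined yeast (mgt1) treated with compound; inhibition of growth expressed against vehicle-treated controls.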

[5] = NCI Yeast Anticancer Drug Screen. Data for the rad50 strain (AID 155);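 also: 0% = growth of vehicle-only cultures of the same strain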; settings: S. cerevisiae rad50 strain growth inhibition, hits give high values
How it was run: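 Cells are treated with compound, grown, and their growth is then scored against vehicle-only cultures of the same repair-deficient yeast strain.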

[6] = NCI Yeast Anticancer Drug Screen. Data for the mec2-1 strain (AID 157); settings: S. cerevisiae mec2-1 strain, hits give high values
How it was run: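 Readout is yeast growth inhibition, normalised to vehicle-treated controls, in the mec2-1 strain exposed to compound.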

[7] = NCI Yeast Anticancer Drug Screen. Data for the sgs1 mgt1 strain (AID 161);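 also: 0% = growth of cultures given vehicle only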; settings: S. cerevisiae sgs1 mgt1 strain, hits give high values
How it was run: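 Percent growth inhibition was derived by comparing compound-exposed mutant yeast with vehicle-exposed cultures. The strain carries alterations in DNA damage repair.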

[8] = NCI Yeast Anticancer Drug Screen. Data for the CLN2oe strain (AID 163);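 also: 0% = growth of vehicle-only control cultures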; settings: S. cerevisiae CLN2oe strain, hits give high values
How it was run: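 Values reflect how much compound exposure reduced yeast growth, referenced to vehicle-exposed cells. Assay organism is a strain with a defined genetic change affecting cell-cycle control.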

[9] = NCI Yeast Anticancer Drug Screen. Data for the cln2 rad14 strain (AID 165);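 also: 0% = growth equal to vehicle treated cultures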; settings: S. cerevisiae cln2 rad14 strain, hits give high values
How it was run: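 Relative to vehicle controls, growth inhibition of compound-treated cln2 rad14 yeast was recorded.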

[10] = NCI Yeast Anticancer Drug Screen. Data for the bub3 strain (AID 167); settings: S. cerevisiae bub3 mutant strain, hits give high values
How it was run: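 Part of a panel of yeast mutants defective in DNA damage repair or cell cycle regulation. Each strain is grown with compound, and inhibition is calculated relative to solvent-treated cultures.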

[11] = NCI Yeast Anticancer Drug Screen. Data for the wt2 strain (AID 169);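 also: 0% = growth of vehicle-treated yeast cultures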; settings: S. cerevisiae wt2 strain growth inhibition, hits give high values
How it was run: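 Values express reduction in yeast growth under compound treatment, referenced to vehicle-treated cells.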

[12] = NCI Yeast Anticancer Drug Screen. Data for the mlh1 strain (AID 171);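 also: 0% = growth of vehicle-treated control cultures of the same strain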; settings: S. cerevisiae mlh1 strain growth inhibition, hits give high values
How it was run: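 Steps: expose the defined-mutant yeast strain to compound; expose a parallel culture to vehicle; measure growth; express compound effect as inhibition relative to the vehicle culture.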

[13] = NCI Yeast Anticancer Drug Screen. Data for the sgs1 strain (AID 173);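 also: 0% = growth of vehicle-only control cultures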; settings: S. cerevisiae sgs1 mutant, hits give high values
How it was run: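 Treat defined-mutant yeast with compound; measure growth; calculate inhibition relative to vehicle-treated cells.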

[14] = NCI Yeast Anticancer Drug Screen. Data for the mlh1 rad18 strain (AID 175); settings: S. cerevisiae mlh1 rad18 strain growth inhibition, hits give high values
How it was run: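 Test agents were incubated with a yeast strain of defined genotype (DNA damage repair defect). Inhibition of growth was derived by comparison with vehicle-exposed cultures.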

[15] = NCI Yeast Anticancer Drug Screen. Data for the rad18 strain (AID 177); settings: S. cerevisiae rad18 mutant growth inhibition, hits give high values
How it was run: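 A genetically defined yeast mutant impaired in DNA damage repair was treated with test compounds, then its growth was measured against cultures receiving vehicle alone.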

[16] = at 5.0 µM (retest, dose inferred, filed as 0.5)
[17] = at 50.0 µM (retest, dose inferred, filed as 5.0)

Measured: growth inhibition

Nc1cc2c(cc1N)-c1ccccc1C2=O
inactive: [1]; at 1.2 µM -3% | [1]; at 3.7 µM -3% | [1]; at 11.0 µM 2% | [1]; at 33.0 µM 23% | [2]; at 1.2 µM -2% | [2]; at 3.7 µM -3% | [2]; at 11.0 µM -4% | [2]; at 33.0 µM 3% | [2]; at 100.0 µM 36% | [3]; at 1.2 µM 1% | [3]; at 3.7 µM 9% | [3]; at 11.0 µM 18% | [3]; at 33.0 µM 31% | [4]; at 1.2 µM -3% | [4]; at 3.7 µM -2% | [4]; at 11.0 µM -2% | [4]; at 33.0 µM 1% | [5]; at 1.2 µM 0% | [5]; at 3.7 µM -57% | [5]; [16] 4% | [5]; at 11.0 µM 19% | [5]; at 33.0 µM 37% | [5]; [17] 67% | [6]; at 1.2 µM -2% | [6]; at 3.7 µM -4% | [6]; [16] 0% | [6]; at 11.0 µM -1% | [6]; at 33.0 µM 9% | [6]; [17] 23% | [6]; at 50.0 µM 39% | [7]; [16] -8% | [7]; [17] 17% | [7]; at 50.0 µM -11.9% | [8]; at 1.2 µM -3% | [8]; at 3.7 µM 0% | [8]; at 11.0 µM 2% | [8]; at 33.0 µM 2% | [8]; at 100.0 µM 13% | [9]; [16] -10% | [9]; [17] 15% | [9]; at 50.0 µM -0.1% | [10]; at 1.2 µM -2% | [10]; at 3.7 µM 1% | [10]; [16] 0% | [10]; at 11.0 µM 0% | [10]; at 33.0 µM 4% | [10]; [17] 49% | [10]; at 50.0 µM 45.1% | [10]; at 100.0 µM 65% | [11]; at 1.2 µM -3% | [11]; at 3.7 µM 6% | [11]; at 11.0 µM -2% | [11]; at 33.0 µM 1% | [11]; at 100.0 µM 41% | [12]; at 1.2 µM -1% | [12]; at 3.7 µM -2% | [12]; at 11.0 µM -2% | [12]; at 33.0 µM 2% | [13]; at 1.2 µM -3% | [13]; at 3.7 µM -3% | [13]; at 11.0 µM -1% | [13]; at 33.0 µM 6% | [14]; [16] 0% | [14]; [17] 57% | [14]; at 50.0 µM 68.7% | [15]; at 1.2 µM -3% | [15]; at 3.7 µM 1% | [15]; at 11.0 µM 5% | [15]; at 33.0 µM 21%
active: [1]; at 100.0 µM 87% | [3]; at 100.0 µM 70% | [4]; at 100.0 µM 95% | [5]; at 50.0 µM 71.4% | [5]; at 100.0 µM 92% | [6]; at 100.0 µM 70% | [12]; at 100.0 µM 86% | [13]; at 100.0 µM 74% | [15]; at 100.0 µM 93%

Cc1ccc([N+](=O)[O-])c2c(NCCC[N+](C)(C)[O-])c3ccccc3nc12
inactive: [1]; at 1.2 µM -8% | [1]; at 3.7 µM -4% | [1]; at 11.0 µM 8% | [1]; at 33.0 µM 47% | [2]; at 1.2 µM -5% | [2]; at 3.7 µM 0% | [2]; at 11.0 µM 2% | [2]; at 33.0 µM 2% | [2]; at 100.0 µM 2% | [3]; at 1.2 µM -9% | [3]; at 3.7 µM -10% | [3]; at 11.0 µM -6% | [3]; at 33.0 µM 8% | [3]; at 100.0 µM 54% | [4]; at 1.2 µM -2% | [4]; at 3.7 µM 0% | [4]; at 11.0 µM -6% | [4]; at 33.0 µM 5% | [4]; at 100.0 µM 1% | [5]; at 1.2 µM 4% | [5]; at 3.7 µM 7% | [5]; [16] -16% | [5]; at 11.0 µM 3% | [5]; at 33.0 µM 38% | [5]; [17] 44% | [5]; at 50.0 µM 61.2% | [6]; at 1.2 µM -15% | [6]; at 3.7 µM -10% | [6]; [16] 11% | [6]; at 11.0 µM -14% | [6]; at 33.0 µM -1% | [6]; [17] 64% | [6]; at 50.0 µM 1.6% | [7]; [16] 6% | [7]; [17] 62% | [7]; at 50.0 µM 56.8% | [8]; at 1.2 µM -16% | [8]; at 3.7 µM -9% | [8]; at 11.0 µM -17% | [8]; at 33.0 µM -21% | [8]; at 100.0 µM 10% | [9]; [16] 18% | [10]; at 1.2 µM -11% | [10]; at 3.7 µM -4% | [10]; [16] -22% | [10]; at 11.0 µM -20% | [10]; at 33.0 µM -13% | [10]; [17] 3% | [10]; at 50.0 µM -36% | [10]; at 100.0 µM -17% | [11]; at 1.2 µM 0% | [11]; at 3.7 µM -4% | [11]; at 11.0 µM 4% | [11]; at 33.0 µM 8% | [11]; at 100.0 µM 10% | [12]; at 1.2 µM 26% | [12]; at 3.7 µM 11% | [12]; at 11.0 µM 10% | [12]; at 33.0 µM -12% | [12]; at 100.0 µM 27% | [13]; at 1.2 µM -7% | [13]; at 3.7 µM 6% | [13]; at 11.0 µM 31% | [13]; at 33.0 µM 66% | [14]; [16] 31% | [14]; at 50.0 µM 45.1% | [15]; at 1.2 µM 22%
active: [1]; at 100.0 µM 85% | [5]; at 100.0 µM 81% | [6]; at 100.0 µM 82% | [9]; [17] 91% | [9]; at 50.0 µM 77.8% | [13]; at 100.0 µM 81% | [14]; [17] 82% | [15]; at 3.7 µM 76% | [15]; at 11.0 µM 90% | [15]; at 33.0 µM 94% | [15]; at 100.0 µM 94%
